High-throughput results: PubChem BioAssay, Broad Institute
Only a selection was taken, and hits are over-represented in it overall.
NOMO-1 viab = NOMO-1 AML cell viability reduction, primary screen, STK33 inhibitor project, CellTiter-Glo luminescence; NOMO-1 AML viability, 72 h; inhibition, % (no concentration beside the values); 37,000 tested, 7.5% active; in the data active means inhibition above about 80%; inconclusive means no clear call, values can overlap the other calls
STK33 inh = STK33 kinase inhibitors, primary screen, biochemical, luminescence, ADP-Glo, MBP substrate. Serine/threonine-protein kinase 33 (Homo sapiens), Q9BYT3. inhibition, % at 12.5 µM. 27,000 tested, 0.44% active. AID 2322, 2010; in the data active means inhibition above about 20%; inconclusive means no clear call, values can overlap the other calls
PD-1 reverse act = activators reversing PD-1 mediated T-cell inhibition, primary screen, luminescence, primary human CD4 T cells, PD-L1 beads | activation, % (concentration not given with the values) | 29,000 tested, under 10 active | CellTiter-Glo 96 h; call rule not given here
Hits are given with their value; i = inactive; ? = inconclusive; nt = not tested or not shown.

SMILES	NOMO-1 viab	STK33 inh	PD-1 reverse act
O=C(COc1ccc2ccccc2c1)Oc1ccc(C(=O)c2ccccc2)cc1	i	nt	i
C[C@]12CCC(=O)C=C1CC[C@@H]1C2CC[C@@]2(C)C1CC[C@@H]2C(=O)CO (stereo not given in full)	i	i	i
O=C(CSc1nnnn1-c1cccc2ccccc12)c1ccc(O)c(O)c1	i	i	nt
C[C@@H]1CN([C@@H](C)CO)C(=O)c2cc(NC(=O)Nc3cccc4ccccc34)ccc2O[C@H]1CN(C)CC1CCCCC1	i	i	i
COc1cc(C(=O)Nc2cc(-c3nc4ncccc4o3)ccc2C)ccc1OCc1ccc(Cl)cc1	112	i	i
O=C(Nc1nc(-c2ccccc2)cs1)C12CC3CC(CC(C3)C1)C2	108.3	nt	i
CCCSc1ccc2nc(NC(=O)OC)[nH]c2c1	118	i	nt
O=C(OC[C@]12O[C@H]1[C@@H](O)[C@@H]1C=CO[C@@H](O[C@@H]3O[C@H](CO)[C@@H](O)[C@H](O)[C@H]3O)[C@@H]12)c1ccccc1	i	i	i
COc1ccc(C(C)NC(=O)c2cc(-c3ccccn3)nc3ccc(Cl)cc23)cc1OC (stereo not given)	i	i	nt
Cc1ccc2nc(-c3ccc(NC(=O)CS(=O)(=O)Cc4ccccc4)cc3)sc2c1	i	i	i
C=CCOC1=NC2C(C(=O)N(C)C(=O)N2C)N1C (stereo not given)	i	nt	i
CC1N=C(SCC#N)N2C(C)N=C(SCC#N)N12 (stereo not given)	i	nt	i
C[C@@H]1CN([C@H](C)CO)C(=O)c2cccc(NC(=O)c3nc4ccccc4s3)c2O[C@@H]1CN(C)Cc1ccc2c(c1)OCO2	i	nt	i
COc1cccc(NC2=C(C#N)C(=O)NC(c3cccc(OC)c3O)S2)c1 (stereo not given)	i	nt	i
COc1ccc(CCn2c(=S)[nH]c3cc(C(F)(F)F)ccc32)cc1OC	i	i	i
CN1C(=O)C(CC(=O)Nc2ccc(Cl)cc2)N(Cc2ccco2)C1=S (stereo not given)	152.2	i	i
NC(=O)COc1ccc(NC(=O)c2cccnc2)cc1	i	i	i
C#Cc1cccc(Nc2ncnc3cc(OC)c(OC)cc23)c1	96	23	i
C[C@@H]1CN([C@H](C)CO)C(=O)c2cccc(NC(=O)Nc3ccc4c(c3)OCO4)c2O[C@@H]1CN(C)Cc1ccc2c(c1)OCO2	i	nt	nt
COc1ccc(S(=O)(=O)Nc2cccc3c2O[C@H](CN(C)C(=O)NC2CCCCC2)[C@@H](C)CN([C@@H](C)CO)C3=O)cc1	i	nt	nt
CC(NS(=O)(=O)c1ccccc1)C(=O)Nc1ccc(F)c(Cl)c1 (stereo not given)	i	i	i
CCC(Sc1nnnn1-c1ccccc1)C(=O)Nc1ccc([N+](=O)[O-])cc1 (stereo not given)	i	i	i
CCOC(=O)c1c[nH]c2c(C)c(Cl)ccc2c1=O	i	nt	i
C=C1C(=O)O[C@@H]2[C@H]3O[C@]3(C)CCC=C(C)CC[C@@H]12	141	i	i
O=C(CSc1nnc(-c2cccc(Cl)c2)n1-c1ccccc1)Nc1ccccc1-c1ccccc1	142	i	i
SMILES	NOMO-1 viab	STK33 inh	PD-1 reverse act
O=c1c(Cl)c(NCCc2ccccc2)cnn1-c1ccccc1	i	i	i
O=C(Nc1ccccc1Cl)c1cc2ccccc2cc1O	132	nt	i
CCC(Sc1nnc2c3ccccc3n(C)c2n1)C(=O)Nc1ncccc1Cl (stereo not given)	i	i	i
O=C(NCc1nc(-c2ccccc2)no1)c1ccc2ccccc2c1	i	i	i
COC(=O)c1cc(-c2ccccc2)sc1NC(=O)c1cc(-c2cccnc2)nc2ccccc12	i	i	nt
Cc1ccc(S(=O)(=O)Nc2ccc3c(c2)C(=O)N([C@@H](C)CO)C[C@H](C)[C@H](CN(C)Cc2ccc(-c4ccccc4)cc2)O3)cc1	i	i	i
Cc1ccc(CN2C(=O)C(O)(CC(=O)c3cccc(N)c3)c3cc(Cl)ccc32)cc1 (stereo not given)	133	i	i
CCc1ccc(C(Nc2cc(C)ccn2)c2ccc3ccc(C)nc3c2O)cc1 (stereo not given)	89	i	nt
C[C@@H]1CN([C@H](C)CO)C(=O)Cc2cc(NC(=O)Nc3ccccc3)ccc2O[C@@H]1CN(C)Cc1ccc(C(=O)Nc2ccccc2N)cc1	108	nt	i
COc1ccc(S(=O)(=O)Nc2cccc3c2O[C@@H](CN(C)C(=O)NC2CCCCC2)[C@@H](C)CN([C@H](C)CO)C3=O)cc1	114	nt	i
COCCNC(=O)c1ccccc1NC(=O)Nc1ccc(Cl)cc1	i	i	nt
